Active and inactive are the calls of the source. The call rests on the fitted dose curve; in most records, active means well fitted curve in the direction sought with a large enough effect; inactive means no such curve, though single readings can be large or run the other way.
molecular target: Alpha-galactosidase (Coffea arabica) (UniProt Q42656); assay: Counterscreen for Glucocerebrosidase Inhibitors: qHTS Assay for Coffee Bean alpha-Galactosidase at pH 5.9 (AID 998); details: coffee bean alpha-galactosidase enzyme assay; series mostly up to 76.9 µM
Sequence (Q42656 whole entry, looked up): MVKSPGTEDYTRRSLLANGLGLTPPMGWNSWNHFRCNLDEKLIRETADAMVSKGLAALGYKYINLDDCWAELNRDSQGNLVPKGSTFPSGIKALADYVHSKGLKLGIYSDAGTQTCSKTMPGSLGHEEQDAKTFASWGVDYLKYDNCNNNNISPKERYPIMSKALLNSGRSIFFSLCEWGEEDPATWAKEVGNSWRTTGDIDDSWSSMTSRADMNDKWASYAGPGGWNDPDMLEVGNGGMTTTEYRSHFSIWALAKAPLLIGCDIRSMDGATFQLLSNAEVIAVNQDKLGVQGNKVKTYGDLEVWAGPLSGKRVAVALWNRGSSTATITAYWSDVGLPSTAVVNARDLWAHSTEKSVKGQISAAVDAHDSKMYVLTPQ
Description: NIH Chemical Genomics Center [NCGC]
NIH Molecular Libraries Screening Centers Network [MLSCN]
PI Name: Zheng, Wei [NIH]
Alpha-galactosidase is a homodimeric glycoprotein that hydrolyzes the terminal alpha-galactosyl moieties from glycolipids and glycoproteins. Deficiency of this enzyme results in Fabry Disease with progressive accumulation of globotriaosylceramide and other glycosphingolipids in vascular endothelial cells that causes renal failure, myocardial infarction and stroke, and premature death in patients. It has reported that the improper folding and trafficking of alpha-galactosidase resulted from the genetic mutations may account for a significant numbers of Fabry patients. […] We optimized this coffee bean alpha-galactosidase assay in 1536-well plate format as a counter-screen assay for identifying the selective small molecule inhibitors of other lysosomal enzymes.
NCGC Assay Protocol Summary:
This is a fluorogenic enzyme assay with 4-Methylumbelliferyl alpha-D-galactopyranoside as the substrate and green coffee bean […] (from Sigma-Aldrich) as the enzyme preparation. Upon the hydrolysis of this fluorogenic substrate, the resulting product, […]. 4-Methyllumbelliferone, can be excited at 365 nm and emits at 440 nm which can be detected by a standard fluorescence plate reader. Data were normalized to the controls for basal activity (without enzyme) and 100% activity (with enzyme). In the AC50 values were determined from concentration-response data modeled with the standard Hill equation.
Assay buffer: 50 mM citric acid, 0.005% Tween-20, pH 5.9. (pH 5.9 is an optimal condition for this enzyme assay.)
1536-well assay protocol for the coffee bean alpha-galactosidase:
(1) Add 2 ul/well of enzyme (2 nM final)
(2) Add 23 nL compounds in DMSO solution. The final titration was 0.7 nM to 77 uM.
(3) Add 1 ul of substrate (80 uM final)
(4) Incubate at room temperature for 20 min.
(5) Add 2 ul stop solution (1M NaOH and 1M Glycine mixture, pH 10)
(6) Detect the assay plate in a ViewLux plate reader (PerkinElmer) with Ex=365 nm and Em=440nm.
Keywords: Alpha-galactosidase, Fabry Disease, pharmacological chaperone, chaperone therapy, high throughput screening, alpha-galactosidase inhibitor, MLSMR, MLSCN, NIH Roadmap, qHTS and NCGC

SMILES	outcome
O=C1NC(O)=NC1(c1ccccc1)c1ccccc1	inactive
CN(C)C/C=C(\c1ccc(Br)cc1)c1cccnc1	inactive
CC1(C)CCC(NC(=O)[C@H](N)CCC(=O)O)CC1	inactive
CC(C)(O)[C@H]1[C@H]2OC(=O)[C@@H]1[C@]1(O)C[C@H]3O[C@]34C(=O)O[C@H]2[C@]14C (tested in a mixture with another compound)	inactive
CC(N)=NCCC[C@H](N)C(=O)O	inactive
CSc1nc(N)c2ncn([C@@H]3O[C@@H](COP(=O)(O)OP(=O)(O)OP(=O)(O)O)[C@@H](O)[C@H]3O)c2n1	inactive
c1ccc2c(c1)CCC[C@H]2C1=NCCN1	inactive
COc1ccc2c(c1)CCC1C2CC[C@]2(C)[C@H](NCCCCCCN3C(=O)C=CC3=O)CC[C@@H]12 (stereo not given in full)	inactive
CCN(c1nc(N)c(C(=O)N=C(N)N)nc1Cl)C(C)C	inactive
CN=C(NC#N)Nc1ccc(C2=NNC(=O)C[C@@H]2C)cc1	inactive
O=C(O)C[C@@H]1CCCc2ccccc2[C@H]1O	inactive
CNc1ncnc2c1ncn2[C@@H]1O[C@@H](CO)[C@H](O)[C@@H]1O	inactive
C=CCc1ccccc1OC[C@H](O)CNC(C)C	inactive
Nc1ccn([C@@H]2O[C@@H](CO)[C@@H](O)[C@H]2O)c(=O)n1	inactive
NCCC(=O)NCCc1cnc[nH]1	inactive
O=C1OC(=O)[C@@H]2[C@@H]1[C@@H]1CC[C@H]2O1	inactive
COc1cc([C@H](O)C(=O)O)ccc1O	inactive
Nc1nc(Nc2ccccc2)nc2c1ncn2[C@@H]1O[C@@H](CO)[C@H](O)[C@@H]1O	inactive
COc1ccccc1CNCCCCCCNCCCCCCCCNCCCCCCNCc1ccccc1OC	inactive
N=C(N)SCCc1cccc(CCSC(=N)N)c1	inactive

SMILES	outcome
Cc1ccc(/C(=C/CN2CCCC2)c2ccccn2)cc1	inactive
CCOC(=O)[C@@]12C[C@@H]1/C(=N/O)c1ccccc1O2	inactive
O=[N+]([O-])c1ccc(CSc2ncnc3c2ncn3[C@@H]2O[C@@H](CO)[C@@H](O)[C@H]2O)cc1	inactive
CCN(CC)CCC[C@H](C)Nc1ccnc2cc(Cl)ccc12	inactive
Oc1ccc([C@@H]2CNCc3sccc32)cc1O	inactive
O=[N+]([O-])c1ccc(O[C@H]2O[C@@H](CO)[C@@H](O)[C@@H](O)[C@@H]2F)c([N+](=O)[O-])c1	inactive
CSc1ccc2c(c1)[C@H](N1CCN(C)CC1)Cc1ccccc1S2	inactive
Cn1c(=O)c2c(nc(/C=C\c3cccc(Cl)c3)n2C)n(C)c1=O	inactive
CC(C)(C)c1onc(OCP(=O)(O)O)c1C[C@@H](N)C(=O)O	inactive
O=C(OCCN1CCCCC1)c1c[nH]c2ccccc12	inactive
CN(C)c1ccc(/C=C2/C(=O)Nc3ccccc32)cc1	inactive
CCCCOc1cc(C[C@@H]2CNC(=O)N2)ccc1OC	inactive
CCCCCCCCCC[Si](C)(C)CCC(=O)N[C@@H](Cc1ccc(C)cc1)c1ccccc1	inactive
CCCCC[C@H](O)CCCC(=O)O	inactive
CO[C@]1(C2=NCCN2)COc2ccccc2O1	inactive
CC(N)=NCCCC[C@H](N)C(=O)O	inactive
N[C@@H](CO)C(=O)NNCc1ccc(O)c(O)c1O	inactive
O=C(O)CNC(=O)[C@@H](CS)Cc1ccccc1	inactive
C[C@@H](COc1ccccc1)N(CCCl)Cc1ccccc1	inactive
CCCC[S@@](=N)(=O)CC[C@@H](N)C(=O)O	inactive

— PubChem BioAssay (NCATS)
